Screening results (PubChem BioAssay)
The list is not random: actives were taken first. Their share in the collection is about 19%.
DT40 TDP1 CPT = growth inhibition of DT40 Tdp1-/-;hTDP1 cells with camptothecin (screen for TDP1 inhibitors); Potency, µM (series often up to 46.2 µM), for the others: top-dose activity change, negative = growth inhibition, usual class: inhibitors; 12% of 420,000 active; AID 686979; chicken DT40 Tdp1-/-;hTDP1 cells + 20 nM CPT, ATP luminescence, 48 h; further: potency means the concentration at half of the fitted maximal effect; on the % scale 0 is the no-effect control and ±100 the full control effect; nearly all actives have a fitted effect of over 55% in size
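Cell growth measured by CellTiter-Glo luminescence after a minimum 48 h, 37 C compound exposure with 20 nM CPT in Tdp1-knockout DT40 cells stably expressing hTDP1, seeded 400/well; qHTS titration format.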
IL1B secr inh = blocks inflammasome-driven IL-1 beta release. THP-1 LPS/ATP IL-1B secretion, AlphaLISA, 16 h; active compounds read low. activity change, % at 57.5 µM. 4.7% of 360,000 active; in the data active means activity change below about -50%; inconclusive means mostly about -30% to -49%; further: on the % scale 0 is the no-effect control and ±100 the full control effect
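THP-1 cells pretreated 1 hr with compounds (up to 57.5 uM final), then stimulated with LPS (250 ng/mL final) plus ATP (1.25 mM final); secreted IL-1B measured by AlphaLISA after 16 hr, decreased signal indicating inhibition.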
HepG2 viability = kills HepG2 cells in TGF-b inhibitor counter-screen | 0.76% of 410,000 active | AID 588856 | Potency, µM (top dose mostly 46.1 µM), without a hit: at the highest dose activity change, negative = cytotoxicity, actives largely listed as cytotoxic | HepG2 CAGA-GFP viability, ATP luminescence, 18 h; further: potency means the concentration at half of the fitted maximal effect
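HepG2 CAGA-GFP cells (1000/well, DMEM with 1% FBS) received compound, then TGF-beta at 500 pg/mL final, and were incubated 18 hours at 37 degrees C. Viability was read by CellTiter-Glo luminescence. Media-only wells were set as complete cell-killing and DMSO as no toxicity.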
S-ASM inh = inhibitors of human secretory acid sphingomyelinase | Potency, µM (series often up to 57.5 µM), for inactives: at the highest dose activity change, negative = inhibition, most hits filed as inhibitors | P17405 | 0.006% of 340,000 active | placental ASM, HMU-PC fluorogenic substrate, 60 min; further: potency means the concentration at half of the fitted maximal effect
Target sequence (P17405 47-631 limits assumed): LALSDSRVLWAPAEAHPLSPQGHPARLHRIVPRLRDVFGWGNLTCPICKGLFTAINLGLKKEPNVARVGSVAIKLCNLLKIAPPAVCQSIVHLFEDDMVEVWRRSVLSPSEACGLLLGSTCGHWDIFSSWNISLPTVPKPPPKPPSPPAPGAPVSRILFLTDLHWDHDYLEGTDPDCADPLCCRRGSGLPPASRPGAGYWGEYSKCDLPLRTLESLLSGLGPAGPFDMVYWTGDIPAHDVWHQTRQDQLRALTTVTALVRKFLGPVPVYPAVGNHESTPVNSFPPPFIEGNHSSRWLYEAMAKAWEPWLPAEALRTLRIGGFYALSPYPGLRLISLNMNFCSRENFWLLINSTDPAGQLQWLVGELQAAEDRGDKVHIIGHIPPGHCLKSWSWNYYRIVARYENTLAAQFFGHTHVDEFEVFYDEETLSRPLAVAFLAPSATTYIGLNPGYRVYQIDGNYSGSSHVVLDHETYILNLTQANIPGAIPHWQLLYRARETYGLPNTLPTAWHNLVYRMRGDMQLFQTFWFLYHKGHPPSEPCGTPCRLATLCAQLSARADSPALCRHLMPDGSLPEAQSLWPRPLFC
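Fluorescence read-out (Ex 386 nm, Em 447 nm) after stopping the reaction at pH 10. Enzyme: ASM from human placenta; substrate HMU-PC0, 9 uM final; 60 min, 37 °C. Compound preincubation 10 min, ambient temperature.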
TGFb SMAD3 inh = blocks TGF-b signaling | HepG2 CAGA-GFP TGF-b/SMAD3 reporter, GFP fluorescence, 18 h; TGF-beta stimulated, 500 pg/mL final | Potency, µM (doses to about 46.1 µM), for inactives: at the highest dose activity, negative = inhibition, actives largely listed as inhibitors | 1.2% of 410,000 active | AID 588855; further: potency means the concentration at half of the fitted maximal effect; on the % scale 0 is the no-effect control and ±100 the full control effect; nearly all actives have a fitted effect of over 65% in size
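Read-out: total well GFP (ex488/em500-530) summed from mean per-cell fluorescence. Cells: HEPG2 CAGA-GFP, 1% FBS DMEM, 18 h at 37 degrees C with 500 pg/mL final TGF-beta. Unstimulated wells served as the full-inhibition control; stimulated DMSO wells = 0%.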
TDP1 cell noCPT = qHTS for Inhibitors of human tyrosyl-DNA phosphodiesterase 1 (TDP1): qHTS in cells in absence of CPT; DT40 Tdp1-/- hTDP1 cells, no CPT, ATP luminescence, 48 h; Potency, µM (titrated, usually from 46.2 µM), inactives show at the highest dose activity change, negative = growth inhibition, most hits filed as inhibitors; 15% of 420,000 active; AID 686978, 2013; further: potency means the concentration at half of the fitted maximal effect; on the % scale 0 is the no-effect control and ±100 the full control effect; nearly all actives have a fitted effect of over 55% in size
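A cellular qHTS used chicken DT40 cells lacking endogenous Tdp1 but carrying stably transfected human TDP1. Compounds were applied without camptothecin, and cell growth kinetics were judged by ATP-dependent luminescence after ≥48 hr.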
* marks the source's active call; other numbers are inactive results; ! = not active in a repeat. Unless noted, the call rests on the fitted dose curve; in most records, active means well fitted curve in the direction sought with a large enough effect; inconclusive means small, poorly fitted or top-dose-only effect, or another doubt; inactive means no such curve, though single readings can be large; an effect the other way counts as inactive or inconclusive.

COCOCCn1cc(CN2CCS(=O)(=O)N(Cc3ccc(-c4ccc(Cl)cc4)cc3)C(C(C)C)C2=O)nn1 (stereo not drawn) was read as DT40 TDP1 CPT 18.4µM*, IL1B secr inh 45.8, HepG2 viability -20.2%, TGFb SMAD3 inh -4.4% and TDP1 cell noCPT 20.6µM*.
Screening CCC(=O)Oc1c(C(=O)CC)cc2c(C)cc(=O)oc2c1C returned DT40 TDP1 CPT inconclusive, IL1B secr inh -64.6*, HepG2 viability -0.3%, S-ASM inh 81.5%, TGFb SMAD3 inh -10.2% and TDP1 cell noCPT inconclusive.
`CC1(C)Cc2ccccc2C(/C(C#N)=N/O)=N1` gave DT40 TDP1 CPT 14.6µM*, IL1B secr inh -17.9, HepG2 viability -8.6%, S-ASM inh 0.5%, TGFb SMAD3 inh 6.7% and TDP1 cell noCPT 23.1µM*.
For CN(C)c1ccc(CN(CC2CCCO2)C(=O)COc2ccccc2Cl)cc1 (stereo not drawn) the results were DT40 TDP1 CPT inconclusive, HepG2 viability -19.6%, TGFb SMAD3 inh -15.8% and TDP1 cell noCPT 18.4µM*.
Screening CC(=O)c1ccc(N(CC(=O)NCc2ccc3c(c2)OCO3)C(=O)c2csnn2)cc1 returned DT40 TDP1 CPT 17.3%, IL1B secr inh 17.6, HepG2 viability 1.6%, S-ASM inh -5.2%, TGFb SMAD3 inh -2.1% and TDP1 cell noCPT -22.1%.
Cc1cccc(CCNC(=O)c2c[nH]c3ccc(S(=O)(=O)Nc4ccccc4F)cc3c2=O)c1 was read as DT40 TDP1 CPT 11.6µM*, HepG2 viability -27.5%, TGFb SMAD3 inh -5.7% and TDP1 cell noCPT inconclusive.
`CCOC(=O)c1cc(-c2ccccc2)n(CCC(=O)N2CCN(c3ccccc3OC)CC2)c1C` gave DT40 TDP1 CPT 11.6µM*, IL1B secr inh inconclusive, HepG2 viability 4.4%, S-ASM inh -6.0%, TGFb SMAD3 inh inconclusive and TDP1 cell noCPT 8.2µM*.
`COc1cccc(NC(=O)Cc2cccs2)c1` gave DT40 TDP1 CPT 4.7%, IL1B secr inh -12.1, HepG2 viability 3.4%, S-ASM inh 4.0%, TGFb SMAD3 inh 14.2% and TDP1 cell noCPT -8.5%.
For COc1cccc(NC(=O)/C=C/c2ccc(S(=O)(=O)N3CCOCC3)cc2)c1 the results were DT40 TDP1 CPT 18.4µM*, IL1B secr inh -8.4, HepG2 viability -18.8%, S-ASM inh -10.9%, TGFb SMAD3 inh -8.6% and TDP1 cell noCPT inconclusive.
`Cc1ccccc1C(=O)Nc1c2c(nn1C(C)(C)C)CS(=O)(=O)C2` gave DT40 TDP1 CPT -8.2%, IL1B secr inh 10.6, HepG2 viability -11.1%, S-ASM inh -0.7%, TGFb SMAD3 inh -12.3% and TDP1 cell noCPT 21.0%.
`O=C(Nc1sc2c(c1C(=O)NCCO)CCCC2)c1ccco1` gave DT40 TDP1 CPT -6.9%, IL1B secr inh -59.2*, HepG2 viability 4.2%, S-ASM inh 1.6%, TGFb SMAD3 inh -1.5% and TDP1 cell noCPT -5.3%.
CCc1ccccc1NC(=O)Nc1cc(C(=O)NCc2ccccc2OC)ccc1N1CCCC1 was read as DT40 TDP1 CPT 14.6µM*, HepG2 viability 5.0%, TGFb SMAD3 inh 19.9% and TDP1 cell noCPT inconclusive.
COc1cccc(-n2c(=O)c3c(C)c(C)sc3n(CC(=O)NCCc3ccc(OC)c(OC)c3)c2=O)c1 was read as DT40 TDP1 CPT -19.9%, HepG2 viability -20.4%, TGFb SMAD3 inh 0.0% and TDP1 cell noCPT -13.2%.
`Cc1ccc(C)c(N2CCN(C(=O)c3cc(S(=O)(=O)N4CCC(C)CC4)cn3C)CC2)c1` gave DT40 TDP1 CPT 16.4µM*, HepG2 viability -2.8%, TGFb SMAD3 inh inconclusive and TDP1 cell noCPT inconclusive.
For Cc1ccc(-c2cn3c(n2)sc2cc(C(=O)NC4CCCCC4)ccc23)cc1 the results were DT40 TDP1 CPT 4.11µM*, HepG2 viability -4.9%, TGFb SMAD3 inh 2.2% and TDP1 cell noCPT 4.61µM*.
